Data from PubChem BioAssay AID1159580 (chemical genetic matrix, 2015).
Values joined by “and” are separate entries in the source; they are usually repeats but may differ in a detail not shown here. Equal entries are not always repeated. Among all 5,500 compounds or so, about 2,000 (36%) were called active. Another 18% or so got no clear call; they are omitted. Rule as the data show it: active = normalized growth mostly below about 0.91 (no sharp cut-off); inconclusive = no clear call, values can overlap the other calls; inactive = mostly above about 0.92. Some of the results follow.

Assay: chemical genetic growth profiling, strain panel (AID 1159580);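 also: tested at 20 µM; growth read once vehicle control cultures reached saturation at 30 °C; 1 = growth at the plate median or of vehicle wells; lower values mean less growth of the strain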
Settings: S. cerevisiae deletion strains, growth OD

Measured: normalized growth

C[N+](C)(C)CCOP(=O)([O-])OP(=O)(O)OC[C@H]1OC(n2ccc(N)nc2=O)[C@H](O)[C@@H]1O (some centres not stated)
inactive: locus YAL013W, strain DEP1, stronger effect = lower value 0.99 | locus YAL021C, strain ccr4, stronger effect = lower value 1 | locus YAL026C, strain drs2, stronger effect = lower value 1 | locus YAL030W, strain snc1, stronger effect = lower value 0.991 | locus YBL061C, strain skt5, stronger effect = lower value 0.983 | locus YBR009C, strain hhf1, stronger effect = lower value 1.01 | locus YBR021W, strain FUR4, stronger effect = lower value 1.01 | locus YBR023C, strain chs3, stronger effect = lower value 0.987 | locus YBR171W, strain sec66, stronger effect = lower value 0.962 | locus YBR229C, strain ROT2, stronger effect = lower value 1 | locus YBR231C, strain swc5, stronger effect = lower value 0.976 | locus YBR279W, strain paf1, stronger effect = lower value 0.992 | locus YCL011C, strain gbp2, stronger effect = lower value 0.998 | locus YCL016C, strain dcc1, stronger effect = lower value 1.01 | locus YCL029C, strain bik1, stronger effect = lower value 0.999 | locus YCL061C, strain MRC1, stronger effect = lower value 0.972 | locus YCL069W, strain vba3, stronger effect = lower value 0.975 | locus YCR088W, strain abp1, stronger effect = lower value 0.98 | locus YDL005C, strain med2, stronger effect = lower value 0.977 | locus YDL035C, strain GPR1, stronger effect = lower value 0.993 | locus YDL040C, strain nat1, stronger effect = lower value 0.979 | locus YDL074C, strain BRE1, stronger effect = lower value 0.972 | locus YDL101C, strain DUN1, stronger effect = lower value 0.999 | locus YDL134C, strain PPH21, stronger effect = lower value 1.01 | locus YDL185W, strain tfp1, stronger effect = lower value 0.992 | locus YDL192W, strain arf1, stronger effect = lower value 1.01 | locus YDR001C, strain nth1, stronger effect = lower value 0.978 | locus YDR069C, strain doa4, stronger effect = lower value 0.976 | locus YDR101C, strain arx1, stronger effect = lower value 0.989 | locus YDR137W, strain rgp1, stronger effect = lower value 0.991 | locus YDR150W, strain NUM1, stronger effect = lower value 1 | locus YDR159W, strain sac3, stronger effect = lower value 1 | locus YDR162C, strain NBP2, stronger effect = lower value 0.981 | locus YDR195W, strain ref2 0.94 | locus YDR297W, strain sur2, stronger effect = lower value 0.989 | locus YDR318W, strain mcm21, stronger effect = lower value 1.01 | locus YDR334W, strain swr1, stronger effect = lower value 0.974 | locus YDR335W, strain msn5, stronger effect = lower value 0.991 | locus YDR388W, stronger effect = lower value 1 | locus YDR392W, strain spt3, stronger effect = lower value 1.05 | locus YDR502C, strain sam2, stronger effect = lower value 0.995 | locus YEL003W, strain gim4, stronger effect = lower value 0.986 | locus YEL037C, strain rad23, stronger effect = lower value 0.976 | locus YEL061C, strain CIN8 (second series), stronger effect = lower value 0.971 | locus YEL061C, strain CIN8, stronger effect = lower value 0.996 | locus YER015W, strain faa2, stronger effect = lower value 1 | locus YER016W, strain bim1, stronger effect = lower value 0.985 | locus YER110C, stronger effect = lower value 1 | locus YER111C, strain swi4, stronger effect = lower value 0.978 | locus YER155C, strain BEM2 (second series), stronger effect = lower value 0.98 | locus YER155C, strain BEM2, stronger effect = lower value 0.995 | locus YER167W, strain BCK2, stronger effect = lower value 1.02 | locus YFR010W, strain ubp6, stronger effect = lower value 0.974 | locus YGL078C, strain dbp3, stronger effect = lower value 0.998 | locus YGL086W, strain mad1, stronger effect = lower value 1.01 | locus YGL167C, strain pmr1, stronger effect = lower value 0.973 | locus YGL173C, strain kem1, stronger effect = lower value 0.983 | locus YGL227W, strain vid30, stronger effect = lower value 0.973 | locus YGL240W, strain doc1, stronger effect = lower value 0.969 | locus YGL248W, strain PDE1, stronger effect = lower value 1.02 | locus YGL253W, strain hxk2, stronger effect = lower value 0.993 | locus YGR078C, strain PAC10, stronger effect = lower value 0.997 | locus YGR135W, strain pre9, stronger effect = lower value 0.987 | locus YGR229C, strain SMI1, stronger effect = lower value 0.98 | locus YGR252W, strain gcn5, stronger effect = lower value 1.02 | locus YHR013C, strain ard1, stronger effect = lower value 0.969 | locus YHR027C, strain rpn1, stronger effect = lower value 0.992 | locus YHR030C, strain SLT2, stronger effect = lower value 0.998 and 1 | locus YHR079C, strain IRE1 (second series), stronger effect = lower value 1.01 | locus YHR079C, strain IRE1, stronger effect = lower value 1.01 | locus YHR094C, strain hxt1, stronger effect = lower value 0.997 | locus YHR129C, strain ARP1, stronger effect = lower value 1.01 | locus YHR142W, strain chs7, stronger effect = lower value 0.98 | locus YHR200W, strain rpn10, stronger effect = lower value 1 | locus YIL066C, strain RNR3, stronger effect = lower value 0.995 | locus YIL073C, strain SPO22, stronger effect = lower value 1.06 | locus YIL125W, strain kgd1, stronger effect = lower value 1 | locus YIR030C, strain dcg1, stronger effect = lower value 0.999 | locus YJL092W, strain hpr5, stronger effect = lower value 0.974 | locus YJL095W, strain BCK1 (second series), stronger effect = lower value 0.99 | locus YJL095W, strain BCK1, stronger effect = lower value 0.987 and 0.994 | locus YJL115W, strain asf1, stronger effect = lower value 0.977 | locus YJL129C, strain trk1, stronger effect = lower value 0.99 | locus YJL134W, strain LCB3, stronger effect = lower value 1 | locus YJL154C, strain vps35, stronger effect = lower value 0.981 | locus YJL164C, strain tpk1, stronger effect = lower value 1 | locus YJL166W, strain qcr8, stronger effect = lower value 0.963 | locus YJL168C, strain set2, stronger effect = lower value 1 | locus YJL187C, strain SWE1 (second series), stronger effect = lower value 1 | locus YJL187C, strain SWE1, stronger effect = lower value 0.993 | locus YJR043C, strain POL32, stronger effect = lower value 1.02 | locus YJR066W, strain TOR1, stronger effect = lower value 0.952
